PubChem BioAssay (NCI)
About 83,000 compounds went through this panel and 20% of them were active in at least one assay; those are over-represented in the sample as a whole.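 Interpretation: 100, growth as untreated; towards 0, rising growth inhibition; 0, no net growth; 0 to -100, cell death. Compounds scoring below 10 were considered active.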 Calls of active or inactive are those of the source.

Key:
Test in all cases: NCI-60 one-dose screen, 48 h (100 = growth as untreated, 0 = no growth, -100 = all killed)
Conditions in all cases: 10 µM unless noted
SK-MEL-2 melanoma = test system: SK-MEL-2 melanoma
EKVX NSCLC = test system: EKVX NSCLC
SN12C renal = test system: SN12C renal
UO-31 renal = test system: UO-31 renal
ACHN renal = test system: ACHN renal
A498 renal = test system: A498 renal
CCRF-CEM leukemia = test system: CCRF-CEM leukemia
MOLT-4 leukemia = test system: MOLT-4 leukemia

Measured: growth

CC(=O)Nc1ccc([I+]c2ccc([N+](=O)[O-])cc2)cc1
inactive: SK-MEL-2 melanoma 103% | EKVX NSCLC 88.7% | SN12C renal 88.3% | UO-31 renal 60.8% | ACHN renal 89.7% | A498 renal 104% | CCRF-CEM leukemia 89.2% | MOLT-4 leukemia 86.9%

CC(C)[C@@H]1NC(=O)[C@]2(C)CSC(=N2)c2ccnc(c2)CNC(=O)C[C@@H](/C=C/CCS)OC1=O
inactive: EKVX NSCLC 31.4% | SN12C renal 27.8% | UO-31 renal 12% | CCRF-CEM leukemia 16%
active: SK-MEL-2 melanoma -28.2% | ACHN renal 6.6% | A498 renal -77% | MOLT-4 leukemia 8.13%

C/C(=N\N=C1/SCC(=O)N1c1ccccc1)c1ccco1
inactive: SK-MEL-2 melanoma 91.6% | EKVX NSCLC 105% | SN12C renal 131% | UO-31 renal 84.9% | ACHN renal 106% | A498 renal 89.2% | MOLT-4 leukemia 112%
active: CCRF-CEM leukemia -63.9%

Nc1ncc(-c2ccc3ncnc(Nc4ccc(F)c(Cl)c4)c3c2)cn1
active: ACHN renal -74.2%
inactive: SK-MEL-2 melanoma 95% | EKVX NSCLC 40.8% | SN12C renal 37.4% | UO-31 renal 12% | A498 renal 23% | CCRF-CEM leukemia 61.4% | MOLT-4 leukemia 80.4%

COc1ccc(CNc2nc3ccccc3c3c(=O)c4ccccc4sc23)cc1OC
inactive: SK-MEL-2 melanoma 102% | EKVX NSCLC 84.3% | SN12C renal 82.5% | UO-31 renal 85% | ACHN renal 40.2% | A498 renal 64.2% | CCRF-CEM leukemia 84.8% | MOLT-4 leukemia 86.6%

CCN(CC)CCNC(=O)c1c(C)[nH]c(/C=C2\C(=O)Nc3cc(NC(=O)NC(=O)c4ccc(OC)cc4F)ccc32)c1C
inactive: SK-MEL-2 melanoma 128% | EKVX NSCLC 114% | SN12C renal 97.3% | UO-31 renal 96.2% | ACHN renal 38.2% | A498 renal 77.6% | CCRF-CEM leukemia 42.4% | MOLT-4 leukemia 38.2%

CN(C)CCNc1nc2ccccc2c2c(=O)c3ccccc3sc12
active: SK-MEL-2 melanoma -11% | ACHN renal 7.03% | A498 renal -2.07% | CCRF-CEM leukemia 6.74% | MOLT-4 leukemia -4.55%
inactive: EKVX NSCLC 30.7% | SN12C renal 32.1% | UO-31 renal 12.6%

Nc1ncnc2c1c(-c1ccc(Oc3ccccc3)cc1)nn2C[C@@H]1SSC[C@H]1O
active: SK-MEL-2 melanoma -14.4% | UO-31 renal 0.587% | A498 renal -5.51% | MOLT-4 leukemia 0.449%
inactive: EKVX NSCLC 33.2% | SN12C renal 23.3% | ACHN renal 11.6% | CCRF-CEM leukemia 32.9%

CC(C)(C)OC(=O)N1CCN(CCn2cc(C(F)(F)F)c3c(Cl)ncnc32)CC1
inactive: SK-MEL-2 melanoma 44.5% | EKVX NSCLC 101% | SN12C renal 71.9% | ACHN renal 96.6% | A498 renal 103% | CCRF-CEM leukemia 28.5% | MOLT-4 leukemia 23.4%
active: UO-31 renal -80.8%

O=c1c2ccccc2sc2c(NCCCNCCO)nc3ccccc3c12
inactive: EKVX NSCLC 55.6% | SN12C renal 44.8% | UO-31 renal 28.9% | A498 renal 16.4%
active: SK-MEL-2 melanoma -35.6% | ACHN renal -7.87% | CCRF-CEM leukemia -6.25% | MOLT-4 leukemia -20.4%

Fc1ccc(Nc2ncnc3ccc(-c4cn[nH]c4)cc23)cc1Cl
active: A498 renal 7.79%
inactive: SK-MEL-2 melanoma 45.3% | EKVX NSCLC 22.4% | SN12C renal 56.8% | UO-31 renal 45.6% | ACHN renal 26.1% | CCRF-CEM leukemia 75.3% | MOLT-4 leukemia 56.7%

Cc1cccc(NC(=O)CCc2ccc(N3C(N)=NC(N)=NC3(C)C)cc2)c1
inactive: SK-MEL-2 melanoma 59.9% | EKVX NSCLC 55.6% | SN12C renal 30.3% | UO-31 renal 115% | ACHN renal 101% | A498 renal 95.2% | CCRF-CEM leukemia 31.1% | MOLT-4 leukemia 50.5%

c1ccc(-c2nc3sc(C(c4ccccc4)c4ccccc4)nn3c2-c2ccccc2)cc1
inactive: SK-MEL-2 melanoma 81.3% | EKVX NSCLC 89.8% | SN12C renal 93.8% | UO-31 renal 90.8% | ACHN renal 97.5% | A498 renal 87.6% | CCRF-CEM leukemia 100% | MOLT-4 leukemia 107%

COc1ccc(C(=O)NC(=O)Nc2ccc3c(c2)NC(=O)/C3=C\c2[nH]c(C)c(C(=O)O)c2C)c(F)c1
inactive: SK-MEL-2 melanoma 55.3% | EKVX NSCLC 94.4% | SN12C renal 57.9% | UO-31 renal 88.4% | ACHN renal 55.2% | A498 renal 64.8% | CCRF-CEM leukemia 84.3% | MOLT-4 leukemia 86.2%

CS(=O)(=O)Nc1cccc(-c2ccc3ncnc(Nc4ccc(F)c(Cl)c4)c3c2)c1
active: SK-MEL-2 melanoma -4.95% | EKVX NSCLC 7.22% | A498 renal -25.7% | MOLT-4 leukemia 0.953%
inactive: SN12C renal 44.2% | UO-31 renal 21.1% | ACHN renal 22.3% | CCRF-CEM leukemia 19.1%

CCc1ccc(C2=C/C(=C/c3ccc(Cl)cc3)C(=O)N2CCc2ccc(S(N)(=O)=O)cc2)cc1
inactive: EKVX NSCLC 29.7% | SN12C renal 29% | UO-31 renal 16.5% | ACHN renal 14.9% | A498 renal 33.1% | CCRF-CEM leukemia 15%
active: SK-MEL-2 melanoma -12.5% | MOLT-4 leukemia -1.62%

COc1ccc2c(c1)nnc1c3cccnc3[nH]c21
inactive: EKVX NSCLC 34.2% | A498 renal 40.3%
active: SK-MEL-2 melanoma -13.2% | SN12C renal -22.2% | UO-31 renal -74.1% | ACHN renal -10.2% | CCRF-CEM leukemia -0.9% | MOLT-4 leukemia -21.6%

O=C(Nc1ccccc1Cl)c1c[nH]c(=O)c(-c2ccc(N3CCCOC4(CC4)C3)cc2)c1
inactive: SK-MEL-2 melanoma 70.1% | EKVX NSCLC 37.6% | SN12C renal 74.9% | UO-31 renal 65.7% | ACHN renal 72.2% | A498 renal 47.9% | CCRF-CEM leukemia 48.3% | MOLT-4 leukemia 48.1%

CCOc1ccc(NC(=O)Nc2cc(C(C)C)ccc2C)cc1
inactive: SK-MEL-2 melanoma 68.6% | EKVX NSCLC 96.1% | SN12C renal 57.3% | UO-31 renal 15.2% | ACHN renal 20.6% | A498 renal 87.2% | CCRF-CEM leukemia 44.4% | MOLT-4 leukemia 72.2%

CCCCCCCC(=O)SCC/C=C/[C@@H]1CC(=O)NCc2nc(cs2)C2=N[C@@](C)(CS2)C(=O)N[C@@H](C(C)C)C(=O)N1
inactive: EKVX NSCLC 32.8% | SN12C renal 35.5% | UO-31 renal 18.9% | CCRF-CEM leukemia 21.3%
active: SK-MEL-2 melanoma -34.7% | ACHN renal 7.25% | A498 renal -50.3% | MOLT-4 leukemia 9.36%

Nc1ncnc2c1c(-c1ccc(Oc3ccccc3)cc1)nn2C[C@H]1SSC[C@H]1O
inactive: SN12C renal 20.7% | ACHN renal 10.3% | A498 renal 18.9% | CCRF-CEM leukemia 11.1%
active: SK-MEL-2 melanoma -75.1% | EKVX NSCLC 6.97% | UO-31 renal -3.37% | MOLT-4 leukemia -2.47%

O=C(Nc1ccc(Cl)c(Cl)c1)Nc1ccc(Cl)c([N+](=O)[O-])c1
active: SK-MEL-2 melanoma -43.4% | EKVX NSCLC 4.27% | SN12C renal 6.3% | UO-31 renal 0.279% | ACHN renal 1.36% | A498 renal -25.9% | CCRF-CEM leukemia 1.21% | MOLT-4 leukemia -30.9%

O=C(C[n+]1ccccc1Cl)c1ccc2c(c1)CCCC2
inactive: SK-MEL-2 melanoma 103% | EKVX NSCLC 78.9% | SN12C renal 101% | UO-31 renal 93.6% | ACHN renal 105% | A498 renal 91.3% | CCRF-CEM leukemia 90.6% | MOLT-4 leukemia 73.6%

O=c1nc(N2CCOCC2)oc2c(-c3cccc4ccccc34)cccc12
inactive: SK-MEL-2 melanoma 100% | EKVX NSCLC 81.1% | SN12C renal 82.3% | UO-31 renal 53.4% | ACHN renal 81.6% | CCRF-CEM leukemia 91.5% | MOLT-4 leukemia 93.1%
active: A498 renal 8.01%

CCCCC(=O)Nc1nc2ccc(SCCC)cc2s1
inactive: SK-MEL-2 melanoma 50.1% | EKVX NSCLC 59.7% | SN12C renal 50.1% | UO-31 renal 37.5% | ACHN renal 75.1% | CCRF-CEM leukemia 44% | MOLT-4 leukemia 29.8%
active: A498 renal 9.34%

c1ccc2c(c1)Oc1cccnc1-n1nccc1-2
inactive: SK-MEL-2 melanoma 121% | EKVX NSCLC 104% | SN12C renal 101% | UO-31 renal 101% | ACHN renal 99.7% | A498 renal 87.2% | CCRF-CEM leukemia 104% | MOLT-4 leukemia 109%

COc1ccc(C(=O)NC(=O)Nc2ccc3c(c2)NC(=O)/C3=C\c2[nH]c(C)c(C(=O)O)c2C)cc1
inactive: SK-MEL-2 melanoma 93.8% | EKVX NSCLC 81.7% | SN12C renal 73% | UO-31 renal 80.4% | ACHN renal 52.6% | A498 renal 95.9% | CCRF-CEM leukemia 64% | MOLT-4 leukemia 25.2%

COc1ccc(C(=O)NC(=O)Nc2ccc3c(c2)NC(=O)/C3=C\c2[nH]c(C)c(CCC(=O)O)c2C)c(F)c1
inactive: EKVX NSCLC 73.1% | SN12C renal 39.7% | UO-31 renal 55.6% | ACHN renal 67% | CCRF-CEM leukemia 12.2% | MOLT-4 leukemia 54.6%
active: SK-MEL-2 melanoma -0.585% | A498 renal -0.45%

COC(=O)c1ccc2c(c1)Oc1ccc(Cl)cc1-c1cc(C)nn1-2
inactive: SK-MEL-2 melanoma 100% | EKVX NSCLC 66.9% | SN12C renal 51.8% | UO-31 renal 82.2% | ACHN renal 22.6% | A498 renal 62.7% | CCRF-CEM leukemia 78.8% | MOLT-4 leukemia 99.9%

COc1cc(/C=C\c2cc(/C=C\c3ccc(O)c(OC)c3)n(C(=O)CNc3ccccc3OC)n2)ccc1O
inactive: SK-MEL-2 melanoma 61.2% | EKVX NSCLC 91.6% | SN12C renal 75.4% | UO-31 renal 46.4% | ACHN renal 45.3% | A498 renal 105% | CCRF-CEM leukemia 45.2% | MOLT-4 leukemia 58.6%

CS(=O)(=O)Nc1cccc(-c2ccc3ncnc(Nc4cncc(Cl)c4)c3c2)c1
active: SK-MEL-2 melanoma 2.44% | A498 renal -34.1% | MOLT-4 leukemia 0.601%
inactive: EKVX NSCLC 10.8% | SN12C renal 52.5% | UO-31 renal 30.3% | ACHN renal 25.6% | CCRF-CEM leukemia 17.1%

CC(C)(C)OC(=O)NCc1cccc(N=C=S)c1
active: A498 renal -11.6% | CCRF-CEM leukemia 3.13% | MOLT-4 leukemia -24.6%
inactive: SK-MEL-2 melanoma 41.9% | EKVX NSCLC 71.6% | SN12C renal 69.6% | UO-31 renal 49.2% | ACHN renal 61.5%
